Screens: PubChem, Broad Institute
aSyn UTR act = Activators via SNCA 5'UTR binding, MLPCN; 300,000 tested, 7.1% active; alpha-synuclein 5'UTR reporter, activators screen; activity score, % (tested at 7.5 µM), hits read low; in the data active = activity score below about -60%
Of the large screens only hits and unclear results are named; the others gave an inactive call. A selection follows.

C/C(=N\NC(=O)c1ccc(NS(=O)(=O)c2cccs2)cc1)c1ccccn1	none
O=C(Oc1ccccc1/C=C\C(=O)c1cc2ccccc2o1)c1ccccc1	aSyn UTR act -299.6
O=C(N/N=C/c1ccc(F)cc1)c1ccccc1	aSyn UTR act -152
NC(=O)COc1c(-c2ccc(Br)o2)oc2ccccc2c1=O	aSyn UTR act -62
CN(C)S(=O)(=O)c1ccc(NC(=O)c2cc3ccccc3o2)cc1	aSyn UTR act -110
Cc1cccc(/C(N)=N/OC(=O)c2ccc(Br)o2)c1	aSyn UTR act -210
CCCCNC(=O)c1cc(-c2ccc(OC)cc2)on1	aSyn UTR act -143.6
C/C(=N\NC(=O)c1cc(Br)ccc1O)c1cccs1	aSyn UTR act -110.8
O=C(Nc1ccc2c(c1)OCCO2)c1c(F)cccc1F	aSyn UTR act -122
O=C(NCc1cccnc1)c1ccc([N+](=O)[O-])o1	aSyn UTR act -117
COc1cc2ccccc2cc1C(=O)Nc1cccnc1	aSyn UTR act -138.6
Cc1c(C(=O)N2CCc3ccccc3C2)oc2ccccc12	aSyn UTR act -98.0
COc1ccc2nc(NNC(=O)c3cc(=O)c4ccccc4o3)sc2c1	aSyn UTR act -88
O=C(NC(=S)Nc1ccccn1)c1cccc([N+](=O)[O-])c1	aSyn UTR act -89.3
O=C(Nc1ccc(N2CCCCC2)cc1)c1ccc(F)cc1	aSyn UTR act -80
NNC(=O)c1[nH]c2ccccc2c1-c1ccccc1	none
O=C(c1ccco1)N1CCN(c2ccc(Cl)cc2)CC1	aSyn UTR act -130
Cc1ccc(C(=O)NCCn2cc(SCC(=O)Nc3nnc(C)s3)c3ccccc32)cc1	aSyn UTR act -108.5
CSc1ccccc1OCc1cc(C(=O)N(C)Cc2ccc3nsnc3c2)no1	aSyn UTR act -160.5
CCCNC(=O)c1noc2c1CCc1ccccc1-2	aSyn UTR act -119
O=C(Nc1cccc2ccccc12)OCc1cncs1	aSyn UTR act -61.6
CCOC(=O)N1CCN(S(=O)(=O)c2ccc(C(=O)NNc3nc4ccc(Cl)cc4s3)cc2)CC1	none
c1cncc(CSc2ccc(-c3cccs3)nn2)c1	aSyn UTR act -110
COc1ccc(N2CCN(C(=O)c3ccc(NS(=O)(=O)c4cccs4)cc3)CC2)cc1	aSyn UTR act -75
COCC(=O)N/N=C\c1ccccc1OC/C=C/c1ccccc1	aSyn UTR act -95
Cc1ccc(N(C)/N=C/c2ccc(Cl)cc2Cl)nn1	aSyn UTR act -92
O=C(N/N=C/c1ccc2ccccc2c1)c1ccc(COc2ccc3c(c2)CCC3)o1	aSyn UTR act -72
Cc1ccc(NC(=S)NNC(=O)c2nn(C)c(C)c2Cl)cc1	aSyn UTR act -276.0
c1ccc(-c2csc(N3CCN(c4ccccn4)CC3)n2)cc1	aSyn UTR act -77
O=C(/C(=C(\[O-])c1ccccc1)[n+]1ccc2ccccc2c1)c1ccccc1	aSyn UTR act -72
O=c1c(O)c(-c2ccc3c(c2)OCO3)oc2ccccc12	aSyn UTR act -133
CCOC(=O)c1ccc(NC(=O)Nc2ncccc2C)cc1	aSyn UTR act -102
Cc1nn(-c2ccccc2)c(Cl)c1/C=C/C(=O)c1ccccc1	aSyn UTR act -106.6
Cc1ccc(O)c(NC(=O)c2noc3c2CCc2ccccc2-3)c1	aSyn UTR act -122
CCc1ccc(NC(=O)C(=S)NC2CCCCC2)cc1	aSyn UTR act -177.5
Cc1ccc2sc(-c3ccc(NC(=O)/C=C\C(=O)O)cc3)nc2c1	aSyn UTR act -96
Cc1cc(C)c([N+](=O)[O-])cc1-c1ccc(/C=N/c2c(-c3ccco3)nc3ccccn23)o1	aSyn UTR act -92
Cc1cc(NC(=O)c2ccc(NC(=O)C3CCCO3)cc2)ccc1Br (stereo not drawn)	aSyn UTR act -121
Cc1ccc(N(O)C(=O)NCCCCNC(=O)N(O)c2ccc(C)cc2)cc1	aSyn UTR act -97.2
Cc1[nH]nc2nc(SCC(=O)NC3CCCCC3)n(-c3ccc(Br)cc3)c(=N)c12	none
COc1ccc(C(=O)Nc2nccs2)cc1[N+](=O)[O-]	aSyn UTR act -74
CCOC(=O)c1c(C)nc2sc(C(=O)Nc3ccccc3)c(N)c2c1-c1ccc(OC)cc1	aSyn UTR act -191
CC(C)n1nnc(-c2ccc(OCc3ccccc3F)cc2)n1	aSyn UTR act -99.7
COc1ccc(NC(=O)/C(C#N)=C\c2ccc(Br)o2)cc1	aSyn UTR act -114.3
O=C(COc1ccccc1Cl)c1ccc2c(c1)CCCC2	aSyn UTR act -200.9
COc1ccc(NC(=O)CSC2CCCCC2)cc1	aSyn UTR act -157.7
O=C(NCCS(=O)(=O)NCCc1ccccc1)c1ccccc1	aSyn UTR act -62
COCCC1CCCCN1C(=O)c1cc(COc2cccc(C(C)=O)c2)on1 (stereo not drawn)	aSyn UTR act -95.8
O=c1c2c3nc4ccccc4nc3n(/N=C/c3ccccn3)c2ncn1-c1ccccc1	aSyn UTR act -238
CCN(CC)S(=O)(=O)c1ccc2nc(NC(=O)c3ccco3)sc2c1	aSyn UTR act -63
Cc1cccc(C)c1NC(=O)c1c[nH]c2ccccc12	aSyn UTR act -120
COc1cccc(NC(=O)COc2ccccc2)c1	aSyn UTR act -144
Cc1ccc(-n2ncc3c(N4CCN(c5ccccc5)CC4)ncnc32)c(C)c1	aSyn UTR act -62
Nc1ccc2nc(SCc3ccccc3F)sc2c1	aSyn UTR act -203
O=C(Cn1cnc2ccccc2c1=O)c1ccc2ccccc2c1	aSyn UTR act -140
COc1cccc(C(=O)Nc2ccc(N3CCN(C(=O)c4cccs4)CC3)cc2)c1	aSyn UTR act -162
CC1=Nc2cc(C(=O)NCC3CCCO3)ccc2Sc2ccc(Br)cc21 (stereo not drawn)	aSyn UTR act -112.9
COc1ccc(/C=C/C(=O)c2ccoc2)cc1	aSyn UTR act -62
CCOC(=O)c1cnn(-c2cc(C)c3ccccc3n2)c1N	aSyn UTR act -65.4
Cc1nccc(-c2cc(-c3ccc(Cl)cc3Cl)no2)n1	aSyn UTR act -135.1
Cc1cccc(N(C)C(=O)c2cc3cc4ccc(C)cc4nc3o2)c1	aSyn UTR act -605
CC(C)c1nc2oc3c(NCc4ccccn4)ncnc3c2c2c1COC(C)(C)C2	none
COc1cccc(N=CC=C2OC(C)(C)C(C)(C)O2)c1	aSyn UTR act -99
Cc1ccc(-n2nc(C)c3c2OC(N)=C(C#N)C3c2cccs2)cc1 (stereo not drawn)	aSyn UTR act -91
O=C(/C=C/c1ccc(-c2ccccc2[N+](=O)[O-])o1)c1ccco1	aSyn UTR act -136
O=C(Nc1ccc(-c2cn3c(n2)SCC3)cc1)c1ccc2c(c1)OCO2	aSyn UTR act -87
Cc1ccc(NC(=O)c2ccc(NCCN)c([N+](=O)[O-])c2)cc1Cl	aSyn UTR act -85
Cn1c(-c2ccc(Cl)cc2)cnc1N	aSyn UTR act -126.4
O=C(NCCCn1ccnc1)Nc1ccc2c(c1)OCO2	aSyn UTR act -106.7
Cc1ccc2nc(NC(=O)Cn3cc4c(n3)CCCCC4)sc2c1	aSyn UTR act -108
O=C(NCc1cccnc1)c1cc(-c2ccccc2)on1	aSyn UTR act -89
Cc1nc2ccc(NC(=O)c3cccs3)cc2s1	aSyn UTR act -131.6
Cc1cc(C(=O)COc2cccnc2[N+](=O)[O-])c(C)n1-c1ccccc1	none
COc1ccc(C([O-])=Nc2ccc[n+](-c3nc4ccccc4nc3NS(=O)(=O)c3ccccc3)c2)cc1	none
O=C(Nc1ccc(F)cc1)c1ccccc1	aSyn UTR act -83.3
Cc1c(C(=O)Nc2ccc(N3CCOCC3)cc2)oc2ccccc12	aSyn UTR act -166.2
